Rows were chosen to be rich in hits. Some 5.9% of all compounds tested hit in one or more screens of this group.
GLP1R ag: GLP-1 receptor (human) agonism | P43220 | HEK293 GLP-1R CRE-luciferase, luminescence, 4-6 h; cells express a hypersensitive GLP-1R form | Potency, µM (doses to about 45.6 µM), actives largely listed as activators | 380,000 compounds, 0.007% hits | AID 624172
Target sequence (P43220 whole entry, looked up): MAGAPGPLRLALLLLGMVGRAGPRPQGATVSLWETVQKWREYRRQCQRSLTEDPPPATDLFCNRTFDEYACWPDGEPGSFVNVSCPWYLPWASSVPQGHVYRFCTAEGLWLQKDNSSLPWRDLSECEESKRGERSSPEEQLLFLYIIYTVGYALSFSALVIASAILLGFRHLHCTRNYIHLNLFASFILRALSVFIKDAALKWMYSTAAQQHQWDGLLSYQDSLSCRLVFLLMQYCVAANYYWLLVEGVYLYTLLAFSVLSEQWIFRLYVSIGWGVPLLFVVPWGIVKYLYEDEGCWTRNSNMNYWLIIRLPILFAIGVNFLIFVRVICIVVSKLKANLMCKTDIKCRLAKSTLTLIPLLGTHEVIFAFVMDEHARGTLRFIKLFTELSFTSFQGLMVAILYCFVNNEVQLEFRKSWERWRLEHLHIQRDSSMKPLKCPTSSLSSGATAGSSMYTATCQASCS
HEK293 tox: cytotoxicity in counter-screen for GLP-1R inverse agonists. HEK293 cAMP-luciferase reporter cells, luminescence, 24 h. Potency, µM (series often up to 38.3 µM), actives largely listed as inhibitors. 410,000 compounds, 0.13% hits;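 further: loss of luciferase light is scored as toxicity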
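Seeding density was 200 cells/uL; after overnight-length (12 h) culture, 23 nL compounds went on for 24 h at 37 °C. Readout used a luciferase detection reagent, luminescence taken after 12 min at room temperature.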
GLP1R inv ag: inverse agonists of human GLP-1 receptor; P43220; HEK293 GLP-1R CRE-luciferase, luminescence, 24 h; GLP-1R form is constitutively active; Potency, µM (titrated, usually from 38.3 µM), actives largely listed as inhibitors; 410,000 compounds, 1.6% hits; further: nearly all actives have a fitted effect of over 55% in size
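Readout was luciferase luminescence, measured 12 min after detection reagent at room temperature. Beforehand, GLP-1R reporter HEK293 cells had sat 12 h, then received compounds for 24 hr at 37 deg C.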
Gal4-VP16 FLuc: Gal4-VP16 reporter inhibition counter-screen; Drosophila S2 Gal4-VP16 UAS-luciferase, luminescence, 20 h; 310,000 compounds, 3.5% hits; AID 2546; Potency, µM (top dose mostly 53.6 µM), actives largely listed as inhibitors;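 further: Gal4-VP16 expression switched on by copper sulfate through the metallothionein promoter; nearly all actives have a fitted effect of over 50% in size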
RORgamma inh: blocks mouse ROR gamma transcriptional activity; P51450; Drosophila S2 Gal4-RORgamma UAS-luciferase reporter, 20 h; Potency, µM (highest dose often 53.6 µM), most hits filed as inhibitors; 310,000 compounds, 5.4% hits; AID 2551; further: nearly all actives have a fitted effect of over 60% in size
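Luciferase reporter read in Schneider cells carrying Gal4-RORγ (mouse) and UAS-Photinus luciferase; cells given compound 1 h before 700 uM copper sulfate induction, then incubated 20 h at ambient temperature.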
Numbers stand for hits; . = inactive; ? = inconclusive; / = not tested or not shown; [ ] = another dose, or the depositor's remark. The call rests on the fitted dose curve; in most records, active means well fitted curve in the direction sought with a large enough effect; inconclusive means small, poorly fitted or top-dose-only effect, or another doubt; inactive means no such curve, though single readings can be large; an effect the other way counts as inactive or inconclusive.

SMILES	GLP1R ag	HEK293 tox	GLP1R inv ag	Gal4-VP16 FLuc	RORgamma inh
Cc1nnn(-c2nonc2N)c1C(=O)N/N=C/c1cccc2ccccc12	.	.	.	13µM	.
COc1cc(OC)cc(C(=O)NCCc2csc(-c3cccc(C)c3)n2)c1	/	.	?	/	/
CN(C)S(=O)(=O)c1ccc(NC(=O)/C=C/c2ccccc2Cl)cc1	.	.[1.53 µM]	?	.	0.5µM
CN1CCN(CCNC(=O)c2ccc3nc(-c4ccc(F)cc4)c(-c4ccc(F)cc4)nc3c2)CC1	.	?	5.6µM	.	?
CCCCC(=O)NC(c1ccccc1)c1ccc2cccnc2c1O (stereo not drawn)	.	?	?	2.5µM	1.3µM
N#CCC(=O)N/N=C/c1cn(Cc2ccccc2C#N)c2ccccc12	.	.	.	.	.
COc1cc(NC(=O)CN2C(=O)C(c3ccc(C)cc3)=NC23CCCCC3)cc(OC)c1	/	.	10µM	/	/
O=[N+]([O-])c1cccnc1S(=O)(=O)c1ccccc1	.	?	?	7.1µM	8.9µM
Cc1scc(-c2n[nH]c(=S)n2C(C)c2ccccc2)c1C (stereo not drawn)	.	?	?	7.1µM	4µM
CC(C)Cc1cc(CN2CCC(CO)(Cc3cccc(C(F)(F)F)c3)CC2)[nH]n1	.	?	?	?	4.5µM
O=C(Oc1cccc2ccccc12)c1ccco1	.	.	.	.	.
COc1ccc(OCC(=O)N/N=C/c2cccc3cccnc23)cc1	.	.	?	/	/
CNC(=S)NCc1ccc(OC)cc1	.	?	?	.	.
Cc1ccc(Nc2nc(-c3cccnc3)nc3ccccc23)cc1	.	.	?	.	.
CC(C)CCn1c(=O)c2sccc2n2c(CCCC(=O)NCCc3ccccc3)nnc12	/	.	.	/	/
CCN1CN(CCc2ccccc2)CNC1=S	.	.	.	?	12.6µM
CCc1ccc2c(c1)C1(NN=C(c3cccc4ccccc34)S1)C(=O)N2 (stereo not drawn)	/	/	/	2.8µM	2.8µM
O=C(COCc1cc(-c2ccco2)on1)Nc1ccc(OC(F)(F)F)cc1	/	.	.	/	/
CC(C)(C)N1C(=O)[C@H]2[C@H]3[C@H](O)[C@H](O)C/C(=N/OC[C@@H](O)COCc4ccco4)[C@H]3CC[C@@H]2C1=O	/	/	/	.[10 µM]	.[10 µM]
CCOc1ccc(-c2nnc(NC(=O)C3CCCC3)o2)cc1	.	.	.	?	8.9µM
O=C(N/N=C/c1ccc(OCC(=O)N2CCOCC2)cc1)c1ccccc1Cl	.	.	.	.	.
CCc1ccc(NC(=O)c2sc(-n3nc(C)c(CCC(C)C)c3C)nc2C)cc1	/	.	.	/	/
O=c1cc(-c2ccccc2)[nH]n1-c1nc2ccccc2s1	.	.	.	?	8.9µM
CC(=O)NC(c1ccccc1)c1cc([N+](=O)[O-])c2cccnc2c1O (stereo not drawn)	.	?	?	.	7.9µM
O=C(O)COc1ccc2ccccc2c1	/	/	/	.	.
SMILES	GLP1R ag	HEK293 tox	GLP1R inv ag	Gal4-VP16 FLuc	RORgamma inh
CN1CCN(C(=S)c2cn(Cc3ccccc3F)c3ccccc23)CC1	.	.	?	.	11µM
O=C(CN1C(=O)CSc2ccc(S(=O)(=O)N3CCCCC3)cc21)NCc1ccc(F)cc1Cl	.	.	?	/	/
CCOC(=O)c1ccc(NC(=O)c2nc[nH]c2C(=O)NCCNC(=O)c2[nH]cnc2C(=O)Nc2ccc(C(=O)OCC)cc2)cc1	.	.	.	/	/
CCOc1ccc(-c2ccc(/C=C3/C(=N)N4C(C)=CSC4=NC3=O)o2)c([N+](=O)[O-])c1	.	.	.	?	.
Cc1cc(O)c(/C=N/OCc2ccc(Cl)cc2Cl)c(=O)o1	.	.	.	?	12.6µM
CC(=O)NC(c1ccc(C(C)C)cc1)c1ccc2cccnc2c1O (stereo not drawn)	.	.	?	2.8µM	3.5µM

Screening results as filed in PubChem BioAssay.
